CHRM1 agonist: human M1 muscarinic receptor agonism. P11229. CHO-K1 hM1, Fluo-8 calcium fluorescence, agonist mode; 0% DMSO, 100% acetylcholine EC100. actives 0.33% (n = 360,000). activation, % at 3 µM;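 active = activation above the run's mean compound activation plus 3 SD, cut at about 16% in these data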;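 note: peak over basal fluorescence ratio within a 140 s kinetic read after compound addition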
Target sequence (P11229 whole entry, looked up): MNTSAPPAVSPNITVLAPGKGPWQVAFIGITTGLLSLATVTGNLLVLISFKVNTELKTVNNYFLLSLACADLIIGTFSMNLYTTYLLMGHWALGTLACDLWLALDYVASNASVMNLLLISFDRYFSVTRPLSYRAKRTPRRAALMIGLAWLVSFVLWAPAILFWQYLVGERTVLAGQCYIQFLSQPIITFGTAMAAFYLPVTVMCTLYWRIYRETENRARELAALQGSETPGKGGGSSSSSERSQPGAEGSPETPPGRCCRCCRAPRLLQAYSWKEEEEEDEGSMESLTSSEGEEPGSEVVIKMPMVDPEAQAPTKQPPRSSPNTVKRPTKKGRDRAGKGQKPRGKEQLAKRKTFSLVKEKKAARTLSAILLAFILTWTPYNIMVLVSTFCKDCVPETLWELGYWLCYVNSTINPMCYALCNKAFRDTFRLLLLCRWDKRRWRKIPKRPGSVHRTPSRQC
M1 PAM: positive allosteric modulators of human M1 muscarinic receptor. CHO-K1 hM1, Fluo-8 calcium fluorescence, ACh EC20; 0% = ACh EC20, 100% = maximal ACh. activation, % at 3 µM. AID 588819. actives 0.088% (n = 360,000). P11229; in the data active = activation above about 19%, passing the limit was not always enough
M1 PAM parental: nonselective activator or artifact in parental CHO-K1 calcium assay | actives 0.02% (n = 360,000) | activation, % at 3 µM | ATP EC20, Fluo-8 calcium fluorescence; 0% at ATP EC20, 100% at ATP max | AID 602247;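 active = activation above the run cutoff, the mean activation of all test compounds plus 3 SD, cut at about 40% in these data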;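 note: peak over basal fluorescence ratio in a 140 s read after ATP addition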
CHO-K1 Ca antag: nonselective inhibitor or artifact in parental CHO-K1 cells; actives 0.6% (n = 360,000); ATP-induced calcium, Fluo-8 fluorescence; inhibition, % at 3 µM; AID 602250;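 active = inhibition above a per-plate cutoff, the plate's mean sample inhibition plus 3 SD, cut at about 24% in these data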;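 note: 0% = DMSO plus EC80 ATP and 100% = DMSO alone without ATP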
CHO-K1 Ca ag: M1 agonist counterscreen hit in parental CHO-K1 cells; Fluo-8 calcium fluorescence; scaled to maximal ATP response, vehicle zero; activation, % at 3 µM; actives 0.48% (n = 360,000); in the data active = activation above about 15%;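 note: untransfected CHO-K1 host cells lacking M1 receptor as counterscreen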
M1 antag: blocks human M1 muscarinic receptor; P11229; CHO-K1 hM1, Fluo-8 calcium fluorescence, ACh EC80 antagonist; inhibition, % at 3 µM; AID 588852; actives 1.3% (n = 360,000);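 active = percent inhibition above its own plate's cutoff, namely the mean of that plate's compound wells plus 3 SD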;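 note: peak over basal fluorescence ratio during 140 s after agonist addition; 0% = ACh EC80 plus DMSO and 100% = DMSO alone without agonist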
The depositor's hits bear a star; . = not tested or not shown. This is a sample that favours compounds with a hit; in the whole collection about 2.3% have one here.

SMILES	CHRM1 agonist	M1 PAM	M1 PAM parental	CHO-K1 Ca antag	CHO-K1 Ca ag	M1 antag
O=C(CCl)NN=C(c1ccccc1)c1ccccc1	-7	-5	-7	-4	3	3
Cc1c(N2C(=O)/C(=C/C3CC=CCC3)SC2=S)c(=O)n(-c2ccccc2)n1C (stereo unspecified)	-9	-24	-4	-6	1	73*
NC(=O)c1[nH]cnc1N=NN(CCO)Cc1ccccc1	-1	3	-13	-6	0	-2
CC(=O)N1CCN(C(=O)/C(C#N)=C/c2ccc3c(c2)OCO3)CC1	4	34*	9	-12	0	-29
Cc1cccc(C)c1NC(=O)c1ccc2sc([C@@H]3O[C@H](CO)[C@H](O)[C@H](O)[C@H]3O)nc2c1	-3	5	2	8	0	-16
CCCCN(C(=O)c1cccc(S(=O)(=O)N(CC)c2ccccc2)c1)c1c(N)n(CCCC)c(=O)[nH]c1=O	1	15	4	-4	0	-13
Cc1ccc(NS(=O)(=O)c2ccc(C(=O)NCC(c3ccco3)N3CCCCC3)cc2)cc1 (stereo unspecified)	8	-19	13	5	18*	11
COc1ccccc1NC(=O)c1ccc(-n2ccnc2)c([N+](=O)[O-])c1	-1	-5	3	-2	6	10
COc1ccc(S(=O)(=O)N2CCOCC2)cc1NC(=O)c1ccc2c(c1)OCO2	-2	6	1	-8	2	-5
Nc1c(C(=O)C2CC2)sc2nc(-c3cccs3)cc(C(F)(F)F)c12	19*	-9	12	10	8	37
O=C(NCC1CCN(Cc2ccc(Cl)cc2)CC1)C1CCCN(c2ncnc3c2nc2n3CCCCC2)C1 (stereo unspecified)	-14	-41	10	-4	3	103*
Cc1cccnc1CNC(=O)C1CCC(=O)N(CCc2cccc(F)c2)C1 (stereo unspecified)	-2	5	0	-1	0	-7
CCn1c(C)c(C(C)=O)c(NCc2ccccc2)nc1=S	-9	-22	0	17	-1	51*
CC(C)NC(=O)CSc1nc2ccccc2n1CC(=O)N(C(C)C)C(C)C	-2	12	2	7	-1	-7
CCN(Cc1ccncc1)C(=O)C1CCC(=O)N(Cc2ccc(Cl)cc2)C1 (stereo unspecified)	-3	1	5	-7	0	-17
Cc1ccc(CS(=O)(=O)CC(C)(O)c2ccc(Cl)cc2)cc1 (stereo unspecified)	-7	12	13	-11	-1	-18
CCN(CC)CCNC(=O)c1ccc2c(c1)NC(=O)c1ccccc1S2	-12	4	11	5	0	3
O=S(=O)(NCc1ccc(F)cc1)c1ccc(Br)cc1Br	-6	4	6	-14	0	-2
CN(CCc1ccccc1)C(=O)c1cccc(NC(=O)Cc2cccc(NC(=O)C3CCCN(C(=O)c4ccccc4)C3)c2)c1 (stereo unspecified)	-4	8	11	-3	0	-6
Cc1cccc(NNC(=S)Nc2ccccc2)c1	-3	7	-11	25*	-1	2
O=C(CCc1ccccc1)NC1(Cc2ccccc2)CCN(CCc2cccs2)C1=O (stereo unspecified)	-6	-1	17	-14	4	-4
COC(C#CCCN(C)C)(c1ccccc1)c1ccccc1	-11	-27	11	-7	1	99*
COc1ccc(NC(=O)c2ccccc2OCc2ccc(F)cc2)c(OC)c1	-8	-8	43*	-23	1	6
Cc1ccc(C(=O)NCC(C)(C)O)cc1	-2	-3	-8	26*	0	15
O=C(CSc1ccc2ccccc2n1)c1ccc2c(c1)OCO2	-1	1	-8	28*	-1	5
SMILES	CHRM1 agonist	M1 PAM	M1 PAM parental	CHO-K1 Ca antag	CHO-K1 Ca ag	M1 antag
COc1ccc(CNc2ncnc3c2[nH]c2ccccc23)cc1	6	-14	-11	21	19*	37*
CC(=NNC(=O)c1ccncc1)c1ccc2ccccc2c1O	70*	-27	-20	16	69*	29
COc1ccc(F)cc1S(=O)(=O)NCc1cc(=O)n(C)c(=O)n1C	-1	5	9	-21	1	-11
O=C(O)c1ccc(/C=N/NC(=O)c2ccc(CN3c4cccc5cccc(c45)S3(=O)=O)cc2)cc1	7	5	9	-8	0	-12
Cc1cc(C)nc(-n2nc(C)cc2NC(=O)CN2CCC(C)CC2)n1	-7	20*	6	0	0	-13
Cc1ccc(-c2cc(C(=O)N3CCCCC3)c3ccccc3n2)cc1C	2	4	36	-18	4	7
CN1/C(=C\C=C2/SC(=S)N(CC(=O)O)C2=O)C(C)(C)c2ccccc21	131*	-17	13	12	30*	37*
N#Cc1ccsc1NC(=O)c1ccc(Cl)c([N+](=O)[O-])c1	8	-9	-10	13	19*	26
CCN(CC(=O)NCc1cccs1)C(=O)/C=C/c1cc(OC)ccc1OC	-2	-4	-22	24*	0	2
CN(C)S(=O)(=O)c1ccc(Cl)c(NC(=O)C2CCN(S(=O)(=O)c3cccs3)CC2)c1	-4	6	12	-12	5	-3
COC(=O)c1cccc(NC(=O)Nc2ccc(Cl)cc2)c1	5	-20	-6	11	14	38*
COc1ccc(OCc2n(CC(=O)OC3CC(C)CCC3C(C)C)c3ccccc3[n+]2C)cc1 (stereo unspecified)	-5	-22	7	8	2	39*
N#Cc1c(C(F)(F)F)cc(-c2ccco2)nc1SCc1ccccn1	9	-9	1	18	18*	24
CN(C)c1ccc(/C=C(\C#N)C(=O)Nc2nc3c(s2)CCN(Cc2ccccc2)C3)cc1	21*	-12	-29	17	15	35*
CCN(Cc1ccccc1)C(=O)CCS(=O)(=O)c1ccc2c(c1)CCN2C(C)=O	-3	4	7	-14	1	-2
COc1ccccc1Nc1nc2ccc(C)cc2cc1C#N	0	-2	-6	25*	0	2
CCN(CC(=O)Nc1cccc(C#N)c1)CC(=O)Nc1cccc(OC)c1	-4	5	11	1	2	-1
Fc1ccc(-c2nc3c(Cl)cc(C(F)(F)F)cn3c2Cc2cccc(Cl)c2)cc1	.	.	-6	33*	-1	.
CCOC(=O)C1CCCN(CC(=O)Nc2cc(C)cc(C)c2)C1 (stereo unspecified)	3	13	6	-21	0	-18
COC(=O)C1=C(N)Oc2cc(C)n(Cc3cccnc3)c(=O)c2C1c1ccccc1OC (stereo unspecified)	-4	0	-7	26*	0	2
Cn1cc(CNCc2cnc3ccccn23)c(-c2ccc(Oc3ccccc3)cc2)n1	-9	-15	6	14	7	7
Cc1ccc(CN(C)C(=O)c2ccc(S(=O)(=O)N(C)c3ccccc3)cc2)o1	-1	-17	-22	14	2	40*
